{"source": "PubChem BioAssay AID651827", "about": "(Vanderbilt Specialized Chemistry Center, 2012)", "assay": "PubChem AID 651827", "details": "Ricerca radioligand binding panel, percent inhibition, at 10 µM, stronger effect = higher value", "data": [{"smiles": "CS(=O)(=O)N(CC(=O)NCC1CC1)c1cc(C(F)(F)F)ccc1Cl", "values": [{"measurement": "inhibition", "setting": "Adenosine A2A binding", "result": -8, "unit": "%"}, {"measurement": "inhibition", "setting": "Adenosine A3 binding", "result": 1, "unit": "%"}, {"measurement": "inhibition", "setting": "EGF receptor binding", "result": 14, "unit": "%"}, {"measurement": "inhibition", "setting": "IL-1 receptor binding", "result": 15, "unit": "%"}, {"measurement": "inhibition", "setting": "L-type Ca benzothiazepine site", "result": 48, "unit": "%"}, {"measurement": "inhibition", "setting": "L-type Ca dihydropyridine site", "result": 36, "unit": "%"}, {"measurement": "inhibition", "setting": "Melatonin MT1 binding", "result": 16, "unit": "%"}, {"measurement": "inhibition", "setting": "PAF receptor binding", "result": 15, "unit": "%"}, {"measurement": "inhibition", "setting": "Purinergic P2Y binding", "result": 20, "unit": "%"}, {"measurement": "inhibition", "setting": "Serotonin transporter binding", "result": 15, "unit": "%"}, {"measurement": "inhibition", "setting": "Thyroid hormone binding", "result": 16, "unit": "%"}, {"measurement": "inhibition", "result": -9, "unit": "%"}, {"measurement": "inhibition", "setting": "hERG binding", "result": -2, "unit": "%"}]}]}
